Measured values from PubChem BioAssay.
Activity calls are given as the source filed them.

Columns and labels:
[1] = tested on: Wnt5a (protein binding on small-molecule microarray); assay: small molecules binding Wnt5a protein – biophysical, small-molecule microarray, 635/667 nm fluorescence, primary screen (AID 1142); details: 635 nm fluorescence, higher = more signal;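 further: fluorescence read at 667 nm with signal to noise per printed feature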
[2] = ATP-based viability of Huh7 replicon cells – cell-based, CellTiter-Glo luminescence, basal, 48 h, cytotoxicity control for HCV replication inhibitor project, primary screen (AID 1143); details: higher = more signal, called active from +8 up or from −8 down;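 further: Huh7 hepatoma cells carrying a hepatitis C replication reporter with no stimulus; test concentration not given here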
[3] = basal CRE-LacZ reporter activity in PC12 – cell-based, unstimulated, primary screen (AID 1145); details: no forskolin, luminescence, 4.5 h, higher = more signal, called active from +8 up or from −8 down
[4] = forskolin-driven CRE-LacZ activity in PC12 – cell-based, CRE-LacZ reporter, forskolin-stimulated, primary screen (AID 1146); details: luminescence, 4.5 h, higher = more signal, called active from +8 up or from −8 down;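 further: PC12 cells with 6xCRE LacZ reporter stimulated by forskolin 10 µM; beta-galactosidase reporter signal reflecting CREB driven transcription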
[5] = biological target: Streptavidin (Streptomyces avidinii) (UniProt P22629); assay: compounds binding control protein streptavidin – biophysical, small-molecule microarray, 635/667 nm fluorescence, artefact control for SMM compound annotation, primary screen (AID 1147); details: higher = more signal;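 further: signal reflects streptavidin binding to arrayed compounds as a control protein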
[6] = probe aInhba binding on compound microarray – biochemical, small-molecule microarray, 635/667 nm fluorescence, primary screen (AID 1148); details: higher = more signal;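 further: score merges 667nm spot fluorescence with signal-to-noise for antibody binding to printed compounds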
Torsin-1A (Homo sapiens) [7] = biological target: Torsin-1A (Homo sapiens) (UniProt O14656); assay: TOR1A wild-type binding on microarray – cell lysate, small-molecule microarray, lysate, 635/667 nm, primary screen (AID 1149); details: COS7 hTOR1A-WT lysate, 635 nm fluorescence, higher = more signal
Torsin-1A (Homo sapiens) [8] = biological target: Torsin-1A (Homo sapiens) (UniProt O14656); assay: torsin A mutant lysate binding on microarrays – cell lysate, small-molecule microarray, COS7 lysate, 635/667 nm fluorescence, primary screen (AID 1150); details: COS7 hTOR1A mutant lysate, 635 nm fluorescence, higher = more signal;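 further: score pools 667 nm emission and signal to noise measuring lysate protein binding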
[9] = tested on: Sonic hedgehog protein (Shh); assay: Sonic hedgehog microarray binding compounds – biochemical, small-molecule microarray, 635/667 nm fluorescence, primary screen (AID 1151); details: 635 nm fluorescence, higher = more signal;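 further: Shh protein binding to compounds spotted on small-molecule microarray slides; score combines spot fluorescence intensity with signal-to-noise across triplicate slides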
[10] = optical density shifts of acrAB sulA E. coli – strain DRC41, OD650, 48 h, E. coli filamentation inducer project, primary screen (AID 1152); details: higher = more signal, called active from +8 up or from −8 down;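 further: E. coli MC1000 strain DRC41 lacking acrAB efflux pump and sulA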
[11] = probe aLefty1 binding on compound microarray – biochemical, small-molecule microarray, 635/667 nm fluorescence, primary screen (AID 1153); details: higher = more signal;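 further: score merges spot fluorescence with signal-to-noise ratio from the scanned slide images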
[12] = plasmodial surface anion channel blockers, osmotic lysis – cell-based, P. falciparum Indochina, OD700, 1 h, primary screen (AID 1154); details: P. falciparum Indochina infected RBC osmotic lysis, higher = more signal, called active from +8 up or from −8 down
[13] = plasmodial surface anion channel blockers, osmotic lysis – cell-based, P. falciparum Indochina, OD700, 2 h, primary screen (AID 1155);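 further: lysis reports solute entry through the parasite surface anion channel PSAC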; details: P. falciparum Indochina infected erythrocytes, higher = more signal, called active from +8 up or from −8 down
[14] = changes in parasitized red cell lysis, either direction – P. falciparum Indochina, OD700, 3 h, PSAC antagonist project, primary screen (AID 1156); details: P. falciparum-infected erythrocytes, osmotic lysis, higher = more signal, called active from +8 up or from −8 down
[15] = plasmodial surface anion channel blockers, osmotic lysis – cell-based, P. falciparum Indochina, OD700, 18 h, primary screen (AID 1157); details: P. falciparum Indochina infected erythrocytes, osmotic lysis OD700, 18 h; higher = more signal, called active from +8 up or from −8 down
[16] = S6 kinase pathway phospho-S6 level changes – cell-based, A549, cytoblot, luminescence, serum-stimulated, primary screen (AID 1158); details: 5 h, higher = more signal;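 further: serum-stimulated A549 lung adenocarcinoma cells; signal is phosphorylated S6 detected by cytoblot immunostaining with HRP secondary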
[17] = biological target: NADPH oxidase 2 (Homo sapiens) (UniProt P04839); assay: compounds shifting NOX2 Amplex Red fluorescence – cell-based, HEK293-NOX2, PMA-stimulated, NOX inhibitor project, primary screen (AID 1159); details: 45 min, higher = more signal, called active from +8 up or from −8 down; further: test concentration not given here
[18] = biological target: NADPH oxidase 4 (Homo sapiens) (UniProt Q9NPH5); assay: compounds shifting NOX4 Amplex Red fluorescence – cell-based, HEK293-NOX4, tetracycline-induced, NOX inhibitor project, primary screen (AID 1160); details: HEK293-NOX4, Amplex Red H2O2 fluorescence, 45 min; higher = more signal, called active from +8 up or from −8 down
[19] = biological target: NADPH oxidase 5 (Homo sapiens) (UniProt Q96PH1); assay: compounds shifting NOX5 Amplex Red fluorescence – cell-based, HEK293-NOX5, NOX inhibitor project, primary screen (AID 1161); details: HEK293-NOX5, ionomycin, 45 min, higher = more signal
[20] = compound effects on lung adenocarcinoma cell viability – A549, calcein-AM fluorescence, 48 h, basal, profiling panel (AID 1162); details: higher = more signal; further: test concentration not given here

Sequence of NADPH oxidase 2 (Homo sapiens) (P04839 whole entry, looked up): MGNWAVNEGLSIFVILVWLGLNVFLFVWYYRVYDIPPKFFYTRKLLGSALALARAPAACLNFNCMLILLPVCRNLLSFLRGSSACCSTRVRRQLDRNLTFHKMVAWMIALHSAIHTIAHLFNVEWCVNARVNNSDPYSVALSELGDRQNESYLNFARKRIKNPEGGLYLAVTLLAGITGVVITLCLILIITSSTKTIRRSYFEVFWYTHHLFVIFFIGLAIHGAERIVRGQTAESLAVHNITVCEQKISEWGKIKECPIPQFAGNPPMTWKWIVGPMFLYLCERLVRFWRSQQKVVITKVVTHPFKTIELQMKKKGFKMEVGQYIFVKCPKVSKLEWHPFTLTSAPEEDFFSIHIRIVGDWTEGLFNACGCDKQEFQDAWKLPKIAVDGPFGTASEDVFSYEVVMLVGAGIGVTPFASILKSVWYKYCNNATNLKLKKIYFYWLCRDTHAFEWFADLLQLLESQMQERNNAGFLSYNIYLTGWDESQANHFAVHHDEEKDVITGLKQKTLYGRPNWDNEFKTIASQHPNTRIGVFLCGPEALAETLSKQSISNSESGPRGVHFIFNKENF
Sequence of Streptavidin (Streptomyces avidinii) (P22629 whole entry, looked up): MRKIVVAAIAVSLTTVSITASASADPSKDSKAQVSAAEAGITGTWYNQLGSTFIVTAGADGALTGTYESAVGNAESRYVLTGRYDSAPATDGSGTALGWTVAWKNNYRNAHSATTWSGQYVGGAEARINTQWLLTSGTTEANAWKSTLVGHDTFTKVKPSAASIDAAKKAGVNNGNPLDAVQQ
Sequence of NADPH oxidase 4 (Homo sapiens) (Q9NPH5 whole entry, looked up): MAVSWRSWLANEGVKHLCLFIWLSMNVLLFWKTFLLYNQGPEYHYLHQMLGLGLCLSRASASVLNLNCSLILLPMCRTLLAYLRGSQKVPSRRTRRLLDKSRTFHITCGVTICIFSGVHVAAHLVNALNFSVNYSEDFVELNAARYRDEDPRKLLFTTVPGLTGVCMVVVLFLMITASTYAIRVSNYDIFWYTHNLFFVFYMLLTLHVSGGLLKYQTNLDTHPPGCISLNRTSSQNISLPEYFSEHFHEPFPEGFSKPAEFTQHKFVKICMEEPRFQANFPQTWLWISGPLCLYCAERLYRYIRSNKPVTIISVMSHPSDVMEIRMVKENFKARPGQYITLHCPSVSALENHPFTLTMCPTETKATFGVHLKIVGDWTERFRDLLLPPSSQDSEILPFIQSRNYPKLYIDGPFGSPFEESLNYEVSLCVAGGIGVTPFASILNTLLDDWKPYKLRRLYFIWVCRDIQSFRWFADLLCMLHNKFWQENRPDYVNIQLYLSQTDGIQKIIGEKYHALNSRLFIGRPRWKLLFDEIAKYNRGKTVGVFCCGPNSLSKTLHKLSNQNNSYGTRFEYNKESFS
Sequence of Torsin-1A (Homo sapiens) (O14656 whole entry, looked up): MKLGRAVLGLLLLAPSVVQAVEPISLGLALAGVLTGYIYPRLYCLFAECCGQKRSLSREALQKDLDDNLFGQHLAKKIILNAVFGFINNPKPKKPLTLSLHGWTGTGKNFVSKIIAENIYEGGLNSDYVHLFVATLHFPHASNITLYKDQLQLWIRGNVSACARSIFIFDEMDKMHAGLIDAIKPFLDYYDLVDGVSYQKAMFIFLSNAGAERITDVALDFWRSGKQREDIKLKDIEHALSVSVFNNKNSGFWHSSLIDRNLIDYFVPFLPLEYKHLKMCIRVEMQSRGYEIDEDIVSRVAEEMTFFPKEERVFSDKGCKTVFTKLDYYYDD
Sequence of NADPH oxidase 5 (Homo sapiens) (Q96PH1 whole entry, looked up): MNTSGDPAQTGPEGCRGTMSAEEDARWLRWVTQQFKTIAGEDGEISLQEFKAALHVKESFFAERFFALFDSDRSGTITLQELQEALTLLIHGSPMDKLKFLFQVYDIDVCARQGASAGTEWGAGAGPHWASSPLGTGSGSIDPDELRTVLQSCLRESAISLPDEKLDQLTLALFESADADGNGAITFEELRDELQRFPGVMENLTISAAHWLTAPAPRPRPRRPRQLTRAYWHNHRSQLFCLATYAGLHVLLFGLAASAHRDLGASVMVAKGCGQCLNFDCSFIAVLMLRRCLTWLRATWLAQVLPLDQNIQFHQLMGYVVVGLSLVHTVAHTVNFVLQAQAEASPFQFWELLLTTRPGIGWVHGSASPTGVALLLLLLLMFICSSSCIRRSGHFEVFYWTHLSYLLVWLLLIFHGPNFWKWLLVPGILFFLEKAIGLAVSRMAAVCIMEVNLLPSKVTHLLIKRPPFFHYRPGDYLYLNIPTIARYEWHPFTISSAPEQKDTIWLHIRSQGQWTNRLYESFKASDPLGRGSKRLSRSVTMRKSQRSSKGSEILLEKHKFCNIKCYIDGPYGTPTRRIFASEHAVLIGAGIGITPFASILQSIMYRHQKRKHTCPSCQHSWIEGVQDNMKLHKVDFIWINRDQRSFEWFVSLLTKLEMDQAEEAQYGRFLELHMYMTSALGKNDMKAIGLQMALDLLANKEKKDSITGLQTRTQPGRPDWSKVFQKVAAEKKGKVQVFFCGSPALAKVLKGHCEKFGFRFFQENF

Row | SMILES | composite z-score [1] | z-score [2] | z-score [3] | z-score [4] | composite z-score [5] | composite z-score [6] | composite z-score (Torsin-1A (Homo sapiens) [7]) | composite z-score (Torsin-1A (Homo sapiens) [8]) | composite z-score [9] | z-score [10] | composite z-score [11] | z-score [12] | z-score [13] | z-score [14] | z-score [15] | z-score [16] | z-score [17] | z-score [18] | z-score [19] | z-score [20]
1 | NCCCCCNC(=O)[C@H]1C[C@H]2C(=O)NCC(=O)N2[C@H]1c1ccc(O)cc1 | 0.518 | -0.108 (inactive) | 0.679 (inactive) | 0.407 (inactive) | 1.72 | -0.0419 | 1.69 | 0.376 | 2 | 1.01 (inactive) | -0.147 | 0.365 (inactive) | 0.113 (inactive) | -1.79 (inactive) | 0.252 (inactive) | -0.565 | 0.653 (inactive) | -1.24 (inactive) | 0.566 | -0.0704
2 | CC(C)CNC(=O)[C@@H]1c2ccccc2C(=O)N(Cc2ccc(OC(F)(F)F)cc2)[C@H]1c1ccc(CO)cc1 | 0.314 | -2.27 (inactive) | -0.646 (inactive) | -1.28 (inactive) | 0.941 | 0.25 | 0.864 | 0.72 | 2.02 | 3.99 (inactive) | 0.315 | 2.06 (inactive) | -0.18 (inactive) | 0.209 (inactive) | -0.657 (inactive) | 1.69 | -1.43 (inactive) | 0.925 (inactive) | 1.57 | 2.26
3 | CCCCC(=C=CC[C@@H](O)c1ccc(OCCO)cc1)C[C@@H](O)c1cc(Cl)cc(Cl)c1O | 0.145 | -2.71 (inactive) | 14.3 (active) | -2.04 (inactive) | 0.414 | 0.0536 | -0.0726 | 1.01 | 0.184 | 1.55 (inactive) | -0.147 | 20.3 (active) | 4.24 (inactive) | 1.41 (inactive) | 0.159 (inactive) | 0.903 | 0.444 (inactive) | 0.55 (inactive) | -1.14 | 2.24
4 | CC(C)(C)OC(=O)CC[C@@]1(C(=O)N2CCOCC2)N=C(c2ccc(OCCCO)cc2)O[C@@H]1c1ccccc1 | 0.674 | -1.77 (inactive) | 1.56 (inactive) | -0.257 (inactive) | 0.3 | 0.182 | 1.38 | 1.46 | -0.0953 | 1.79 (inactive) | 0.951 | 20.8 (active) | 3.95 (inactive) | 0.794 (inactive) | -0.73 (inactive) | 1.12 | -0.261 (inactive) | -0.961 (inactive) | -0.0438 | 0.343
